# Laboratory results published in PubChem BioAssay AID527 (NMMLSC, 2006).
# Screen size: about 24,000 compounds; about 65 (0.3%) were called active.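 How the source made its calls: active means share of bacteria positive for the green fluorescent reporter and its mean brightness both inhibited by 50% or more; inactive means the rest, inconclusive results apart.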 The entries come from a sample that favours actives as a whole.
# Experiment: S. aureus quorum sensing inhibitors, primary screen, RNAIII-GFP reporter, flow cytometry (AID 527);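 further: 0% = AIP-stimulated control and 100% = unstimulated bacteria without AIP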
# Conditions: S. aureus RN6390 RNAIII-GFP reporter, AIP-induced, flow cytometry 3 h, at 2 µM, stronger effect = higher value
# [1] = measured here: inhibition of GFP MFI
Compound,inhibition,inhibition [1] [%]
Cc1cccc(CC(=O)Nc2c3c(nn2-c2cccc(Cl)c2)CS(=O)C3)c1 (stereo not drawn),1.2% (inactive),3.3
Cc1nn(-c2ccccc2)c2c1C(=O)NC(=O)C(C)(C)C2,4.5% (inactive),27.5
Cc1cc(Nc2cccc(C)c2C)n2ncnc2n1,0% (inactive),1.4
CCn1cc(C(=O)NCC2CCCO2)c(=O)c2cc(S(=O)(=O)N3CCCCC3)ccc21 (stereo not drawn),-8.4% (inactive),-14.4
COc1ccccc1N1CCN(C(=O)c2cc(-c3ccc(Cl)c(Cl)c3)on2)CC1,0.6% (inactive),12
O=C(CN1C(=O)CCS(=O)(=O)c2ccccc21)NCc1ccc(F)cc1,-1.6% (inactive),-8.2
CCOc1ccc(S(=O)(=O)n2ccnc2)c2ccccc12,3.6% (inactive),12.2
COCCCNC(=O)CSc1nc2ccc(N3CCOCC3)cc2c(=O)n1CCc1ccccc1,10.2% (inactive),33.4
CSc1ccc(NC(=O)N2CC(C)OC(C)C2)cc1 (stereo not drawn),0% (inactive),1.1
COCCNC(=S)c1ccc(OC)cc1,-3.4% (inactive),-6.1
COc1ccc(CC(=O)Nc2ccc(-c3nnc(-c4ccc(C)cc4)o3)cc2)cc1,7.6% (inactive),35.1
CC(=O)NC(Cc1ccc(F)cc1)C(=O)O (stereo not drawn),-5.3% (inactive),-7.6
CC(C)CCNC(=O)CCNS(=O)(=O)c1ccc(Cl)cc1,2.3% (inactive),8
COc1ccc(-c2c(C)nn3c(N4CCC(C(=O)N5CCCCC5)CC4)cc(C)nc23)cc1OC,-3.5% (inactive),-8.8
